Results reported in PubChem BioAssay (NCI).
Compounds without any hit were thinned out: in the full panel of roughly 83,000, 20% have a hit.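 Cell lines were cultured in 96-well plates, exposed to a single compound concentration, and assessed for percent growth 48 hours later.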 Calls of active or inactive are those of the source. How the source made its calls: active means growth percent below 10; inactive means the rest.

Tests used:
Test in all cases: NCI-60 one-dose screen, 48 h (100 = growth as untreated, 0 = no growth, -100 = all killed)
Details in all cases: 10 µM
SR leukemia = test system: SR leukemia
RPMI-8226 leukemia = test system: RPMI-8226 leukemia
OVCAR-8 ovarian = test system: OVCAR-8 ovarian
OVCAR-5 ovarian = test system: OVCAR-5 ovarian
SK-OV-3 ovarian = test system: SK-OV-3 ovarian
IGROV1 ovarian = test system: IGROV1 ovarian
OVCAR-3 ovarian = test system: OVCAR-3 ovarian
HS 578T breast = test system: HS 578T breast
NCI/ADR-RES ovarian = test system: NCI/ADR-RES ovarian
T-47D breast = test system: T-47D breast
BT-549 breast = test system: BT-549 breast
MDA-MB-435 melanoma = test system: MDA-MB-435 melanoma
SW-620 colon = test system: SW-620 colon
MCF7 breast = test system: MCF7 breast
HCT-116 colon = test system: HCT-116 colon
HCC-2998 colon = test system: HCC-2998 colon
KM12 colon = test system: KM12 colon
OVCAR-4 ovarian = test system: OVCAR-4 ovarian

Measured: growth

CC(C)N(CCOc1ccc(-c2nc3sccn3c2-c2ccnc(S(C)(=O)=O)n2)cc1)C(C)C
inactive: SR leukemia 74.4% | RPMI-8226 leukemia 71.2% | OVCAR-8 ovarian 90.6% | OVCAR-5 ovarian 104% | SK-OV-3 ovarian 90.3% | IGROV1 ovarian 96.2% | OVCAR-3 ovarian 72.8% | HS 578T breast 76.6% | NCI/ADR-RES ovarian 89.2% | T-47D breast 105% | BT-549 breast 90.8% | MDA-MB-435 melanoma 92.6% | SW-620 colon 78.2% | MCF7 breast 82.5% | HCT-116 colon 61.5% | HCC-2998 colon 88% | KM12 colon 90.4%

O=C(CSc1nnc(-c2cccnc2SCc2ccccc2)o1)Nc1nc(Cl)cc(Cl)n1
inactive: SR leukemia 101% | RPMI-8226 leukemia 100% | OVCAR-8 ovarian 102% | OVCAR-4 ovarian 106% | SK-OV-3 ovarian 110% | IGROV1 ovarian 105% | OVCAR-3 ovarian 106% | HS 578T breast 97.4% | NCI/ADR-RES ovarian 101% | T-47D breast 98.5% | BT-549 breast 102% | MDA-MB-435 melanoma 105% | SW-620 colon 103% | MCF7 breast 92% | HCT-116 colon 97.3% | HCC-2998 colon 103%

COc1cc(CNC(=O)C2CSC3(C)c4ccccc4C(=O)N23)cc(OC)c1OC (centres undefined)
inactive: SR leukemia 77.4% | RPMI-8226 leukemia 90.2% | OVCAR-8 ovarian 92.4% | OVCAR-4 ovarian 97% | SK-OV-3 ovarian 104% | IGROV1 ovarian 107% | OVCAR-3 ovarian 112% | HS 578T breast 94.1% | NCI/ADR-RES ovarian 102% | T-47D breast 87.2% | BT-549 breast 108% | MDA-MB-435 melanoma 105% | SW-620 colon 101% | MCF7 breast 93.7% | HCT-116 colon 98.1% | HCC-2998 colon 95.5%

O=C1/C=C/[C@@H](O)[C@@H]2C[C@@H](O)C[C@H]2/C=C/CCC[C@H](CCc2ccc(NC(=S)Nc3ccc4c(c3)C(=O)OC43c4ccc(O)cc4Oc4cc(O)ccc43)cc2)O1
inactive: RPMI-8226 leukemia 12.3% | OVCAR-8 ovarian 10.5% | OVCAR-4 ovarian 23.4% | SK-OV-3 ovarian 32.1% | IGROV1 ovarian 25.7% | HS 578T breast 39.8% | NCI/ADR-RES ovarian 10.9% | T-47D breast 21.2% | BT-549 breast 21.3% | MDA-MB-435 melanoma 18.8%
active: SR leukemia 6.14% | OVCAR-3 ovarian -0.249% | SW-620 colon 3.26% | MCF7 breast -5.59% | HCT-116 colon -37.2% | HCC-2998 colon -7.57%

C#CC(C)(O)[C@@H]1C[C@H](CC(=O)O)C1(C)C (some centres undefined)
inactive: SR leukemia 88.9% | RPMI-8226 leukemia 109% | OVCAR-8 ovarian 112% | OVCAR-5 ovarian 102% | SK-OV-3 ovarian 116% | OVCAR-3 ovarian 119% | HS 578T breast 105% | NCI/ADR-RES ovarian 111% | T-47D breast 120% | BT-549 breast 104% | SW-620 colon 109% | MCF7 breast 94%

NS(=O)(=O)c1ccc(N2N=C(c3ccccc3)CCC2=O)cc1
inactive: SR leukemia 66.5% | RPMI-8226 leukemia 94.5% | OVCAR-8 ovarian 98% | OVCAR-5 ovarian 112% | SK-OV-3 ovarian 113% | IGROV1 ovarian 105% | OVCAR-3 ovarian 158% | HS 578T breast 113% | NCI/ADR-RES ovarian 98% | T-47D breast 102% | BT-549 breast 223% | MDA-MB-435 melanoma 97.3% | SW-620 colon 109% | MCF7 breast 95.4% | HCT-116 colon 86.8% | KM12 colon 188%

CCOC(=O)/C(=C(\C)N)C1CC(=O)NC1=O (centres undefined)
inactive: SR leukemia 102% | RPMI-8226 leukemia 101% | OVCAR-8 ovarian 99.7% | OVCAR-5 ovarian 102% | SK-OV-3 ovarian 107% | IGROV1 ovarian 118% | OVCAR-3 ovarian 109% | HS 578T breast 97.5% | NCI/ADR-RES ovarian 92.8% | T-47D breast 110% | BT-549 breast 87.3% | MDA-MB-435 melanoma 100% | SW-620 colon 96.8% | MCF7 breast 91% | HCT-116 colon 107% | HCC-2998 colon 103% | KM12 colon 121%

Nc1cc(Br)c(-c2nn3c(CCC(=O)c4nc5ccccc5[nH]4)nnc3s2)c(Br)c1
inactive: SR leukemia 88.1% | RPMI-8226 leukemia 85.1% | OVCAR-8 ovarian 96.5% | OVCAR-5 ovarian 122% | SK-OV-3 ovarian 113% | IGROV1 ovarian 101% | OVCAR-3 ovarian 105% | HS 578T breast 90% | NCI/ADR-RES ovarian 97.3% | T-47D breast 88% | BT-549 breast 105% | MDA-MB-435 melanoma 90.5% | SW-620 colon 112% | MCF7 breast 87.5% | HCT-116 colon 77.9% | HCC-2998 colon 104% | KM12 colon 96.4%

C/C=C/C1=CN2C(=O)c3cc(OC4OC(C)C(NC)C(C)(O)C4O)c(C)c(O)c3N=C[C@@H]2C1 (some centres undefined)
active: SR leukemia 0.588% | RPMI-8226 leukemia 7.45% | OVCAR-8 ovarian 9.18% | OVCAR-5 ovarian -1.31% | SK-OV-3 ovarian 1.76% | OVCAR-3 ovarian -4.33% | HS 578T breast -11.6% | NCI/ADR-RES ovarian -6.18% | T-47D breast -8.27% | BT-549 breast -34.4% | MDA-MB-435 melanoma -77% | SW-620 colon -14.9% | MCF7 breast 0.963% | HCT-116 colon 1.59% | HCC-2998 colon -56.7% | KM12 colon -60.7%

O=C(CCn1cnc2c(cc(-c3ccccc3)n2-c2ccccc2)c1=O)Nc1ccc(F)cc1
inactive: SR leukemia 72.3% | RPMI-8226 leukemia 79.3% | OVCAR-8 ovarian 54% | OVCAR-5 ovarian 85.8% | SK-OV-3 ovarian 64.6% | IGROV1 ovarian 81.3% | OVCAR-3 ovarian 76.7% | HS 578T breast 63.1% | NCI/ADR-RES ovarian 55.1% | T-47D breast 68.2% | BT-549 breast 57.8% | MDA-MB-435 melanoma 85.2% | SW-620 colon 95.9% | MCF7 breast 74.7% | HCT-116 colon 62.5% | HCC-2998 colon 86.2% | KM12 colon 73.8%

NC(=O)c1cccc(-n2ccc3cc(NC(=O)Nc4ccc(Cl)c(C(F)(F)F)c4)ccc32)n1
inactive: SR leukemia 91.1% | RPMI-8226 leukemia 70.5% | OVCAR-8 ovarian 72.1% | OVCAR-5 ovarian 93.1% | SK-OV-3 ovarian 94.8% | IGROV1 ovarian 74.5% | OVCAR-3 ovarian 94.7% | HS 578T breast 46.5% | NCI/ADR-RES ovarian 82% | T-47D breast 68.5% | BT-549 breast 69.8% | MDA-MB-435 melanoma 74.9% | SW-620 colon 111% | MCF7 breast 43.8% | HCT-116 colon 67% | HCC-2998 colon 96.3% | KM12 colon 64.4%

O=[N+]([O-])c1ccc2ncccc2c1Cl
inactive: RPMI-8226 leukemia 38.7% | OVCAR-8 ovarian 18.6% | OVCAR-5 ovarian 85.3% | SK-OV-3 ovarian 63.6% | OVCAR-3 ovarian 40.7% | HS 578T breast 67% | NCI/ADR-RES ovarian 29.2% | T-47D breast 68.7% | BT-549 breast 43.6% | SW-620 colon 14.5% | MCF7 breast 13.4% | HCC-2998 colon 106%
active: SR leukemia 7.28% | MDA-MB-435 melanoma -36.9% | KM12 colon -7.28%

COc1ccc(C(=O)c2cc3c(OC)c(OC)c(OC)cc3[nH]2)cc1
inactive: RPMI-8226 leukemia 31.4% | OVCAR-8 ovarian 62.8% | OVCAR-5 ovarian 68.4% | SK-OV-3 ovarian 86.4% | IGROV1 ovarian 35% | OVCAR-3 ovarian 45.1% | HS 578T breast 51.8% | NCI/ADR-RES ovarian 18.6% | T-47D breast 34.9% | SW-620 colon 33.9% | MCF7 breast 20.4% | HCT-116 colon 28.1% | HCC-2998 colon 51.3% | KM12 colon 12.6%
active: SR leukemia -47.8% | MDA-MB-435 melanoma -0.263%

CC(=O)[C@H]1CC[C@]2(C)[C@@H]1CC[C@@H]1[C@@]3(C)CC(CCC#N)(CCC#N)C(=O)C(C)(C)[C@@H]3CC[C@]12C
inactive: SR leukemia 101% | RPMI-8226 leukemia 107% | OVCAR-8 ovarian 106% | OVCAR-4 ovarian 87.2% | SK-OV-3 ovarian 103% | IGROV1 ovarian 98.4% | OVCAR-3 ovarian 107% | HS 578T breast 90.5% | NCI/ADR-RES ovarian 90.5% | T-47D breast 91.2% | BT-549 breast 103% | MDA-MB-435 melanoma 92.4% | SW-620 colon 88.8% | MCF7 breast 90.1% | HCT-116 colon 96% | HCC-2998 colon 100%

Nc1ccc(/C=N/Nc2ccnc3c(O)cccc23)c2cccnc12
active: SR leukemia 2.19% | SW-620 colon 7.41%
inactive: RPMI-8226 leukemia 31.8% | OVCAR-8 ovarian 14.4% | OVCAR-5 ovarian 107% | SK-OV-3 ovarian 85.7% | IGROV1 ovarian 60.2% | OVCAR-3 ovarian 20% | HS 578T breast 63.9% | NCI/ADR-RES ovarian 30.6% | T-47D breast 98.3% | BT-549 breast 80.2% | MDA-MB-435 melanoma 46.8% | MCF7 breast 31.7% | HCC-2998 colon 60.8% | KM12 colon 43.3%

Cc1ccc(-n2nnnc2N)c(C)c1
inactive: SR leukemia 112% | RPMI-8226 leukemia 109% | OVCAR-8 ovarian 108% | OVCAR-5 ovarian 107% | SK-OV-3 ovarian 113% | IGROV1 ovarian 123% | OVCAR-3 ovarian 113% | HS 578T breast 99% | NCI/ADR-RES ovarian 105% | T-47D breast 112% | MDA-MB-435 melanoma 102% | SW-620 colon 96% | MCF7 breast 95.9% | HCT-116 colon 98.7% | HCC-2998 colon 95% | KM12 colon 108%

C/C=C/CSC(C)(C)C(=O)NC
inactive: SR leukemia 109% | RPMI-8226 leukemia 99.8% | OVCAR-8 ovarian 98.4% | OVCAR-5 ovarian 113% | SK-OV-3 ovarian 95.6% | IGROV1 ovarian 115% | OVCAR-3 ovarian 108% | HS 578T breast 99.5% | NCI/ADR-RES ovarian 108% | T-47D breast 100% | MDA-MB-435 melanoma 106% | SW-620 colon 104% | MCF7 breast 93.8% | HCT-116 colon 91.2% | HCC-2998 colon 101% | KM12 colon 102%

CCOC(=O)c1cc(C(=O)c2ccc(Cl)cc2)n2ccc(-c3cc[n+](CC(=O)c4ccc(OC)cc4)cc3)cc12
inactive: RPMI-8226 leukemia 23.4% | OVCAR-8 ovarian 76.7% | OVCAR-5 ovarian 112% | SK-OV-3 ovarian 91.1% | IGROV1 ovarian 93.2% | OVCAR-3 ovarian 37.4% | HS 578T breast 83.2% | NCI/ADR-RES ovarian 88.8% | T-47D breast 83.4% | BT-549 breast 82.1% | MDA-MB-435 melanoma 75.5% | HCC-2998 colon 100% | KM12 colon 64.4%
active: SR leukemia -27.2% | SW-620 colon -29.5% | MCF7 breast 1.28% | HCT-116 colon 5.5%
